# Assay results from PubChem BioAssay AID504332 (National Center for Advancing Translational Sciences (NCATS), 2011).
# Values joined by “and” are separate entries in the source; they are usually repeats but may differ in a detail not shown here. Identical values can stand only once. Hit rate of the full screen: of about 350,000 compounds, about 31,000 (8.9%) were called active. Entries that show only a call come without a potency. About 15% were inconclusive and are not listed. Many of the other results were omitted from the sample, so actives are more common in it than they were. Unmarked numbers belong to inactive results. Calls come from the whole dose curve; as a rule, active = well fitted inhibition curve with a large enough effect; inconclusive = small, poorly fitted or top-dose-only effect; inactive = no such curve, though single readings can be large or run the other way.
# Molecular target: Histone-lysine N-methyltransferase EHMT2 (Homo sapiens) (UniProt Q96KQ7)
# Sequence (Q96KQ7 913-1193 limits assumed): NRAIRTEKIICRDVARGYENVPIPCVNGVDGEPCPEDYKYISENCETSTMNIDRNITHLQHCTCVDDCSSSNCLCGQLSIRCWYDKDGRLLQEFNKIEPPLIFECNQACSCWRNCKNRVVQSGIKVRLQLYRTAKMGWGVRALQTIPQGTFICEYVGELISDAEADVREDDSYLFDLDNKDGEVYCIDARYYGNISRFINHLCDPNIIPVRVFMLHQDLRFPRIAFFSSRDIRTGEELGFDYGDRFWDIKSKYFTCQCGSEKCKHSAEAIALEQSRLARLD
# Experiment: qHTS Assay for Inhibitors of Histone Lysine Methyltransferase G9a; note: nearly all actives have a fitted effect of over 75% in size
# Settings: G9a H3K9 monomethylation, AlphaScreen, 2 h; series mostly up to 102 µM
# Text: Methylated lysines, on the N-terminal tails of histone proteins serve as epigenetic markers to recruit factors that can then modify local chromatin structure to lead to functional consequences. G9a and other members of the SUV39 family of the SET domain-containing superfamily of histone lysine methyltransferases (HMT) have been identified to specifically methylate Lys9 of histone H3 (H3K9). G9a catalyzes the mono- and di-methylation of H3K9 in mammalian euchromatic regions, where the resulting H3K9me2 is indicative of transcriptional repression. […] The inhibition of G9a will result in transcriptional activation and work synergistically with DNA methyltransferase and histone deacetylase inhibitors, to kill cancer cells. This qHTS assay for identification of G9a inhibitors is a chemiluminescence based AlphaScreen (PerkinElmer). Methylation of biotinylated-histone peptide is measured through specific antibody-based detection, in conjunction with streptavidin-coated donor and anti-IgG antibody-coated acceptor beads. The method is particularly well suited for detection of inhibitors acting by the desired histone peptide competitive mechanism and is applicable to testing other HMTs. Although AlphaScreen has significant advantages with its utility in a variety of epigenetic target assays, the primary screening data provided in this deposition should be used with caution due to the prevalence of screening artifacts. An AlphaScreen counterscreen is highly recommended to be run against any putative actives to eliminate non specific artifacts. Alternatively, one can use other AlphaScreen assays in PubChem to filter out promiscuous hits. Quinn et al. A chemiluminescence-based method for identification of histone lysine methyltransferase inhibitors. Mol Biosyst 6(5): 782-8. 2010. PMID: 20567762 [2] Baell,Holloway. New substructure filters for removal of pan assay interference compounds (PAINS) from screening libraries and for their exclusion in bioassays. J Med Chem. 53(7):2719-40. 2010. PMID: 20131845 NIH Molecular Libraries Probe Production Network [MLPCN] NIH Chemical Genomics Center [NCGC] Structural Genomics Consortium (SGC) NIH Grant: 5U54 MH084681-02
# To each well of a 1,536w plate, 2ul of HMT enzyme (final 20nM) were added, using a nanoliter dispenser. The G9a- and GLP-inhibitor BIX-01294 (CID: 25150857) are used as an intraplate control, with a 16-point titration in duplicate. A Kalypsys pin-tool transferred 23nl of library compound solution in DMSO to each well. Following a 15 min incubation of enzyme with compounds at room temperature, 1ul mixture of b-H3K9 peptide substrate (final 500nM) and SAM cofactor (final 20uM) were added. Reactions were allowed to proceed at room temperature for 2 hours. Methylated b-H3K9 peptide product was detected with 0.5 ug/mL rabbit polyclonal anti-monomethyl histone H3K9 antibody (Abcam Inc., Cambridge, MA) and 20 ug/mL each streptavidin-coated donor and anti-rabbit IgG acceptor AlphaScreen beads. Antibody and beads were added in a 1ul dispense, for a final volume of 4ul, and plates were incubated, protected from the light, for 10 min at room temperature. Microplates were then read on an EnVision multilabel plate reader using the 1,536 plate HTS AlphaScreen aperture (excitation time 80 ms, measurement time 240 ms).
# Potency is the fitted concentration of half-maximal effect.
SMILES,Potency,"activity, negative = inhibition"
CCN1CCN(Cc2cc(OC)c3c(c2)OCO3)CC1,–,inactive
COc1ccc(-c2nn(CCC#N)cc2C(=O)Nc2ccc(C(C)=O)cc2)cc1,–,inactive
CN(C)C(=O)Oc1cc(OC(=O)N(C)C)cc(C(O)CNC(C)(C)C)c1 (centres undefined),–,inactive
CCCCCCCCCCCCn1ccc(=N)cc1,–,inactive
COc1ccc(CCn2c(O)c(C=NC3CC3)c(=O)[nH]c2=O)cc1OC,–,2.41% [at 59 µM]
COc1c(O)ccc2c1-c1c3c(cc4c1C(C2)N(C)CC4)OCO3 (centres undefined),39.8 µM (active),–
COc1ccccc1OC(=O)c1ccc(C)c(S(=O)(=O)N2CCOCC2)c1,–,inactive
CNCC[C@H](Oc1ccc(C(F)(F)F)cc1)c1ccccc1,–,4.7% [at 21.5 µM] and 32.2% [at 12.7 µM]
CCOC(=O)c1ncn2c1[C@@H]1CCCN1C(=O)c1cc(OC)ccc1-2,–,inactive
O=c1[nH]c(=O)n(CCc2ccc(F)cc2)c(O)c1/C=N/N1CCCCC1,–,inactive
CN1CCN(c2cc(N3CCNCC3)ccc2[N+](=O)[O-])CC1,–,-17.5% [at 59 µM]
O=C(O)C1C2CCC(O2)C1C(=O)O (centres undefined),–,48.4% [at 12.7 µM]
Cc1ccnc(-n2c(C)cc(/C=C3\C(=O)NC(=S)N(C)C3=O)c2C)c1,6.31 µM (active),–
COC(=O)C1=C(c2ccc(F)cc2OCc2ccccc2)C[C@@H]2CC[C@H]1N2C(=O)NCc1ccc(C(C)(C)C)cc1,–,21.1% [at 2.33 µM]
CC[N+](C)(CC)CCC[n+]1c(-c2ccccc2)c2cc(N)ccc2c2ccc(N)cc21,5.01 µM (active),–
CCCCC/C=C\C/C=C\C/C=C\CCCCCCC(=O)NCCO,–,inactive
O=C(Nc1cccc(OC(=O)N2CCCCC2)c1)N1CCOCC1,–,inactive
C[C@]12CC[C@H](O)C[C@@H]1CC[C@H]1[C@H]2CC[C@]2(C)C(=O)CC[C@@H]12,–,13.5% [at 21.5 µM] and 22.6% [at 21.5 µM] and 16.7% [at 21.5 µM]
c1ccc(CCNC2CCCCCC2)cc1,7.08 µM (active),–
CCCCCCCCc1[se]c2ccccc2c1Br,–,inactive

SMILES,Potency,"activity, negative = inhibition"
Cn1c(O)c(C=NCCN2CCNCC2)c(=O)n(C)c1=O,–,inactive
O=[N+]([O-])c1cnc2ccc3ccccc3c2c1,50.1 µM (active),–
COc1cccc(N2C(=O)NC(=O)/C(=C\c3ccc([N+](=O)[O-])s3)C2=O)c1,7.94 µM (active),–
CCc1nc2ccccc2c(=O)n1-c1cccc(OC)c1,–,inactive
COc1ccc(CN2CCN(c3ccccc3F)CC2)c(OC)c1,11.2 µM (active),–
O=Cc1cn(Cc2ccc(F)cc2Cl)c2ccccc12,–,inactive
COc1ccccc1CN1CCN(C(=O)Cc2ccccc2)CC1,17.8 µM (active),–
O=C1NC(=O)C(C/C=C/c2ccccc2)C(=O)N1,25.1 µM (active),–
COc1ccc(C(=O)C2CCCN(Cc3ccc(C)s3)C2)cc1OC (centres undefined),–,inactive
CNC(=S)N/N=C1\C2CN3CCN(C2)CC1(c1ccccc1)C3,–,inactive
O=C1c2ccccc2NC(c2ccccc2O)N1NS(=O)(=O)c1ccccc1 (centres undefined),–,inactive
CCC(=NCCCO)c1c(O)n(-c2ccc(OC)cc2)c(=O)[nH]c1=O,–,inactive
CSc1nc2ccc(C)cc2c(=O)n1-c1cccnc1,–,inactive
CC(C)N(CC#CCC1(O)c2ccccc2-c2ccccc21)C(C)C,–,inactive
CN(C)C(=O)Oc1cc(=O)n2c3c(cccc13)CCC2,–,inactive
Cc1cccc(NC(=O)OC2CN3CCC2CC3)c1 (centres undefined),–,inactive
C[C@]12CC[C@@H]3c4ccc(O)cc4C[C@@H](CCCCCCCCCS(=O)CCCC(F)(F)C(F)(F)F)C3[C@@H]1CC[C@@H]2O (some centres undefined),–,inactive
Clc1ccc2nc3c(c(-c4ccccc4)c2c1)CNCC3,–,inactive
CN(C)c1ccc(/C=C2\CC3C4CC=C5CC(O)CCC5(C)C4CCC3(C)C2=O)cc1 (centres undefined),–,inactive
CCOCCc1c(O)[nH]c(=S)[nH]c1=O,–,inactive

SMILES,Potency,"activity, negative = inhibition"
c1cncc(CNCCc2c[nH]c3ccccc23)c1,–,inactive
O=C(COC(=O)c1ccccc1)Nc1ccccc1Sc1ccccc1,–,inactive
O=C(N/N=C/c1c(O)n(Cc2ccccc2)c(=O)[nH]c1=O)c1ccccc1,–,inactive
COC(=O)C1=C(c2c(C)noc2C)C[C@@H]2CC[C@H]1N2C(=O)NCc1ccc2c(c1)OCO2,–,-4.27% [at 0.501 µM]
Cc1cc(C)cc(NC(=S)NC2CC3CCCC(C2)N3Cc2cccs2)c1 (centres undefined),–,inactive
O=C(CCN1CCCCC1)NCC(=O)Nc1ccc(Br)cc1C(=O)c1ccccc1,–,inactive
Cn1c(C(=O)N2CCC(C(=O)N3CCC4(CC3)OCCO4)CC2)cc2sccc21,–,inactive
CCN1C[C@@]2(COC)CC[C@H](OC)[C@]34[C@@H]1[C@]1(OCO[C@@]15C[C@@H](OC)C1C[C@H]3[C@H]5[C@@H]1OC)[C@H](O)[C@@H]24,–,26.9% [at 21.5 µM]
O=C(c1cc(S(=O)(=O)N2CCOCC2)ccc1F)N1CCC2(CC1)OCCO2,–,-11% [at 12.7 µM]
CCOc1ccc(C2SCC(=O)Nc3c2c(C)nn3C2CCOC(C)(C)C2)cc1 (centres undefined),–,inactive
CN(C)CCN(CC1CCCN(Cc2ccccc2F)C1)C(=O)Cc1ccc(F)c(F)c1 (centres undefined),–,inactive
O=C(Nc1cccc(F)c1)N1CC[C@@]2(CCCN(C(=O)Oc3ccccc3)C2)C1,–,-11.3% [at 12.7 µM]
C[C@@]12CC[C@H]3[C@@H](CC[C@]4(O)C[C@H](O)CC[C@@]34C=O)[C@]1(O)CC[C@@H]2C1=CC(=O)OC1,–,21.4% [at 21.5 µM]
Cc1ccc(C2CN(C)CC2C(=O)c2ccc(F)cc2)cc1 (centres undefined),–,inactive
COCc1cc(OC(=O)N(C)C)nc(-c2ccc(C)c(Cl)c2)n1,–,inactive
COC1=C[C@@H]2[C@@H]3Cc4ccc(OC)c(O)c4[C@]2(CCN3C)CC1=O,–,inactive
CCOC(=O)C1CCN(Cc2coc3ccc(Cl)cc3c2=O)CC1,3.16 µM (active),–
COc1cccc(-c2nc3ccc(N4CCN(C)CC4)cc3[nH]2)c1,44.7 µM (active),–
CN(C)c1ccc(NC(=O)CN2C3CCCC2CC(NC(=O)c2ccccc2)C3)cc1 (centres undefined),50.1 µM (active),–
